Results filed as inconclusive are left out. A call without a number means that no potency is given here. The source made the active and inactive calls. Calls follow the shape of the dose curve; as a rule, active = well fitted cell-killing curve with a large enough effect in the repeat runs; inconclusive = weak or mixed curves, or effect the other way; inactive = no such curve, though single readings can be large or run the other way.

The nature of this test: Caspase-3/7 induction in CHO-K1 cells by small molecules, qHTS cell viability counter screen (AID 1346979). Also: nearly all actives have a fitted effect of over 35% in size. The settings on record: CellTiter-Fluor fluorescence, 17 h; series mostly up to 42.5 µM. Summed up: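 Viability readout by fluorescence (CellTiter-Fluor) on wild-type CHO-K1 cells exposed for 16hr at 37C and 5% CO2 to compounds delivered in DMSO; reagent incubated 1hr before reading.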
Consider `CN1CCC(=C2c3ccccc3CC(=O)c3sccc32)CC1`, for which the Potency result is “inactive”.

Turning to `OC[C@]1(O)OC[C@@H](O)[C@H](O)[C@@H]1O`, the Potency result is “inactive”.

As to `CCCCC/C=C\CCC=O`, the Potency entry was “inactive”.

In the case of `CCCC(=O)O[C@]1(C(=O)CO)CC[C@H]2[C@@H]3CCC4=CC(=O)CC[C@]4(C)[C@H]3[C@@H](O)C[C@@]21C`, the Potency result was “inactive”.

For `COC(=O)CCSCCC(=O)OC`, the Potency result was “inactive”.

Turning to `CC(=O)c1ccccc1O`, the Potency entry was “inactive”.

Regarding `CC(NC(CCc1ccccc1)C(=O)O)C(=O)N1C(=O)N(C)CC1C(=O)O` (centres undefined), the Potency entry is “inactive”.

Regarding `NC(=O)c1ccc(N)cc1`, the Potency result was “inactive”.

On to `CC(C)OC(=O)c1ccccc1`, for which the Potency entry was “inactive”.

As for `Nc1c2c(nc3ccccc13)CCCC2O` (centres undefined), the Potency entry is “inactive”.

Regarding `CCCCCCCCCCCCCCCCC`, the Potency entry is “inactive”.

Take `COC(=O)CC(C)=O`: the Potency entry is “inactive”.

Regarding `COc1ccc2c(c1)c(CC(=O)OCC(=O)O)c(C)n2C(=O)c1ccc(Cl)cc1`, the Potency entry was “inactive”.

For `CCN1CCC[C@H]1CNC(=O)c1c(O)c(Cl)cc(Cl)c1OC`, the Potency result was “inactive”.

As to `O=C(O)c1ccccc1OP(=O)(O)O`, the Potency entry is “inactive”.

Regarding `CCOC(C)(C)C`, the Potency entry is “inactive”.

For the molecule `Nc1nc2c(ncn2COC(CO)CO)c(=O)[nH]1`, the Potency entry was “inactive”.

Consider `CCCCCCCCCCCCCC=O`, for which the activity change, negative = cytotoxicity is 0.0836% [at 8.39 µM] (inactive).

As for `c1cnc(N2CCN(Cc3ccc4c(c3)OCO4)CC2)nc1`, the Potency entry is “inactive”.

Take `CC/C=C\CC/C=C/C(OCC)OCC`: the Potency entry was “inactive”.

As to `NCCc1cnc[nH]1`, the Potency entry is “inactive”.

Turning to `CCC(=O)OC(C)c1ccccc1` (centres undefined), the Potency entry was “inactive”.

`COc1c(N2C[C@@H]3CCCN[C@@H]3C2)c(F)cc2c(=O)c(C(=O)O)cn(C3CC3)c12`: the Potency entry is “inactive”.

For `O=S(O)CO`, the Potency entry is “inactive”.

The values are drawn from PubChem BioAssay (Tox21).
